Bioassay records (PubChem)
Only some compounds are listed: those with a hit (about 2.5% of all), similar ones and a draw of the others.
Marburg entry inh = inhibitors of Marburg virus binding or cell entry; Potency, µM (series often up to 37.8 µM), for inactives: top-dose activity change, negative = inhibition, usual class: inhibitors; Marburg virus pseudotyped entry inhibition, cell reporter; 1.8% of 300,000 active; calls by dose curve; tested in HEK293 cells
LASV entry inh = inhibitors of Lassa virus binding or cell entry | Lassa virus pseudotype entry inhibition, cell reporter | Potency, µM (top dose mostly 37.9 µM), inactives show top-dose activity change, negative = inhibition, usual class: inhibitors | 1.2% of 300,000 active; calls by dose curve; tested in HEK293 cells; further: nearly all actives have a fitted effect of over 50% in size
VACV mCherry inh = inhibitors of vaccinia virus infection (mCherry reporter signal); Vaccinia virus mCherry reporter infection, fluorescence; Potency, µM (top dose mostly 36.5 µM), inactives show at the highest dose activity change, negative = inhibition, usual class: inhibitors; 0.63% of 310,000 active; calls by dose curve; tested in A549 cells; further: nearly all actives have a fitted effect of over 35% in size
VACV Venus inh = vaccinia inhibition (Venus reporter); Vaccinia virus Venus reporter expression, fluorescence; 0.46% of 330,000 active; Potency, µM (series often up to 36.5 µM), without a hit: top-dose activity change, negative = inhibition, usual class: inhibitors; calls by dose curve; tested in A549 cells; further: nearly all actives have a fitted effect of over 30% in size
* hit, by the source's call; i = inactive; ? = inconclusive; . = no result shown; ! = not active in a repeat; [ ] = remark or other dose. On the % scale 0 is the no-effect control and ±100 the full control effect; potency means the concentration at half of the fitted maximal effect.

SMILES	Marburg entry inh	LASV entry inh	VACV mCherry inh	VACV Venus inh
CCCCCC1CCNCC1	.	.	i	-12%
CCN1C(=NCc2cccc(Cl)c2)NC(c2cccc(C(F)(F)F)c2)C(C(=O)OC)=C1C (stereo not given)	-25%[14.2 µM]	-42%[14.3 µM]	.	.
C=CC[n+]1c(-c2ccccc2)csc1NC(C)(C)C	?	1%[46.1 µM]	?	4%
COC(=O)C1=C(C(=O)OC)[C@@H]2N(C)c3ccccc3[C@@]23C[C@@H](CO)N(C(=O)c2ccc(Br)cc2)C3=N1	-34%[14.2 µM]	.	.	.
Cc1cccc2cc(CN(CC3CCCO3)C(=O)c3ccccc3F)c(N(C)C)nc12 (stereo not given)	.	.	-6%	17%
COc1cccc2c1Oc1cc([N+](=O)[O-])cc(N(C)C(C)=O)c1C=C2	-29%[46.1 µM]	-11%[46.1 µM]	7.1µM*	-21%
COc1ccc(C(CNC(=O)c2cccc(NC(=O)c3cccs3)c2)N2CCCC2)cc1 (stereo not given)	?	2%	-11%	-17%
O=C(CN1CCOCC1)Nc1nc(-c2ccc(Cl)cc2)cs1	?	7.1µM*	i	-17%
COc1ccc2c(c1)CO[C@H]([C@H](O)CO)[C@H]2C=Cc1ccccc1	-6%[14.2 µM]	?	.	.
CCC(C)Sc1cccc(-c2nc3cc(C)ccn3c2NC2CCCCC2)c1 (stereo not given)	.	.	7.9µM*!	?
Cc1cccc2sc(NC(=O)C3CCN(S(=O)(=O)c4cc([N+](=O)[O-])ccc4Cl)CC3)nc12	6.3µM*	?	?	?
CC(C)=NOc1cc(NC(=O)CCl)cc([N+](=O)[O-])c1	23µM*	18µM*	?	-26%
CCN1C(=NCc2ccc(OC)cc2)NC(c2cccc(F)c2)C(C(=O)OC)=C1C (stereo not given)	2%[14.2 µM]	.	.	.
C=CCn1c(C)csc1=Nc1ccc(C(C)=O)cc1	-12%[46.1 µM]	-18%	-11%	-10%
COC1=C[C@H](C(=O)NCCOC(C)=O)[C@@]2(C)Cc3ccccc3[C@@H]2CC1=O	-10%[14.2 µM]	.	.	.
CC(C)n1c(SCC(=O)N2c3ccccc3Sc3ccccc32)nc2c1c(=O)n(C)c(=O)n2C	9.2µM*	?	i	-17%
Cc1ccc(S(=O)(=O)CCSc2nc(C)cc(C(F)(F)F)c2C#N)cc1	-47%	?	.	2.2µM*
CCOC(=O)N1c2ccccc2Sc2ccccc21	.	.	i	-26%
CCC(C)c1ccc(-c2cc(C(=O)OCC(=O)Nc3cc(C)on3)c3ccccc3n2)cc1 (stereo not given)	?	1.6µM*	-7%	-5%
COc1nc(Nc2nc3ccccc3c(=O)[nH]2)nc2ccc(C)cc12	.	.	2µM*	2µM*
Cc1cc2nc(NCCCO)n(CC(=O)c3cc(C(C)(C)C)c(O)c(C(C)(C)C)c3)c2cc1C	.	.	?	10µM*
Cc1ccc(CNC(=O)CSCc2ccccc2)cc1	2%	10%	.	.
Cc1ccc2nc(Nc3nc(CSc4nnnn4-c4ccccc4)cc(=O)[nH]3)nc(C)c2c1	0%	-2%	.	.
OC(COc1ccc(OCC(O)CN2CCCCCC2)cc1)CN1CCCCCC1 (stereo not given)	11µM*	?	.	-26%
COc1ccccc1Nc1c2c(nc3ccccc13)CCC2	?	?	?	-27%
SMILES	Marburg entry inh	LASV entry inh	VACV mCherry inh	VACV Venus inh
COCc1c(C(=O)N2CCN(C3CCCCC3)CC2)cnn1-c1ncc(C)c(-c2cccs2)n1	.	.	-2%	-11%
CN1CCN(CC/C=C2/c3ccccc3Sc3ccc(S(=O)(=O)N(C)C)cc32)CC1	4µM*!	.	-25%	?
O=C(/C=C1\NC2(CCCC2)Cc2ccccc21)C(=O)N/N=C/c1ccccc1O	11µM*	15µM*	13µM*	?
COc1ccc(-c2sc3ccccc3c2-c2ccc(OCCN3CCCCC3)cc2)cc1	.	.	-14%	-17%
COc1cccc2c1C1(CCCCC1)CC2NC(=O)C(F)(F)F (stereo not given)	-15%[14.2 µM]	.	.	.
CCCCN1/C(=C/c2ccc3ccccc3[n+]2CC)Sc2ccccc21	5.6µM*	2.2µM*	-5%	422%
CCOc1ccccc1CNC(=O)c1ccc2c(c1)nc1n2CCCCC1	.	5µM*	-25%	21%
CCCCCCCCCCn1c2c(c(=N)c3c1CCC3)CCC2	?	?	13µM*	10µM*
Cc1ncc2c(c1CNC(=O)c1ccc3c(c1)OCO3)CCN(C(=O)c1scc3c1CCCC3)C2	.	.	-10%	9%
COc1ccc(/C=N/Nc2cc(C)nc(-n3nc(C)cc3C)n2)cc1	16µM*	?	?	?
CCOC(=O)C1(Cc2cccc(Cl)c2)CCCN(C(=O)c2cccc(C)n2)C1 (stereo not given)	7.1µM*	?	-6%	-13%
CC(=O)N(C)c1ccc(N=Nc2ccc3ncccc3c2)cc1	?	10µM*	?	-8%
Cn1c(=O)c2c(nc(N/N=C/c3ccc(OC(=O)c4ccco4)cc3)n2Cc2ccccc2)n(C)c1=O	?	10µM*	-2%	-3%
C[N+]1=C(/C=N/O)CCCC1	2%	.	.	.
CCN(c1ccccc1)S(=O)(=O)c1ccc(C(=O)NC2CCN(Cc3ccccc3)CC2)cc1	0.71µM*	?	?	?
Cc1ccc(S(=O)(=O)NN2C(=O)c3ccccc3NC2c2ccccn2)cc1 (stereo not given)	7.9µM*	?	-4%	-7%
C#CCCCO/N=C1\C[C@@H](O)[C@@H](O)[C@@H]2[C@@H]3C(=O)N(C[C@@H]4CCCO4)C(=O)[C@@H]3CC[C@@H]12	3%[14.2 µM]	.	.	.
O=C(Nc1ccc2[nH]ccc2c1)c1ccccc1	6.3µM*	2.8µM*	-1%[7.34 µM]	0%[7.34 µM]
CCOc1ccccc1NC(=O)c1cccc(NC(=O)CC(c2ccccc2)c2ccccc2)c1	?	?	-4%	-19%
C/C(=N\NC(=O)C(C)Oc1ccc([N+](=O)[O-])cc1)c1ccccn1 (stereo not given)	?	12µM*	.	.
CCC1CN(Cc2cn[nH]c2-c2ccc(OC)cc2)Cc2cc(OC)ccc2O1 (stereo not given)	.	.	-25%	-13%
CCOC(=O)N1CCN([C@@H]2OC(=O)c3ccccc32)CC1	23%[46.1 µM]	.	.	.
c1ccc(-c2cnnc(-c3ccccn3)n2)cc1	.	.	-9%	-8%
COc1ccc(OC)c(-c2cc(C3CCN(c4cc(Cl)nc(N)n4)CC3)[nH]n2)c1	?	?	13µM*	?
CCOC(=O)[C@@](O)(C1C(=O)CC(C)(C)CC1=O)C(F)(F)F	15%[46.1 µM]	.	.	.
CC(C)c1ccc(Nc2nccc(-c3cnn4ncccc34)n2)cc1	.	11µM*	.	.
CCOc1ccc(Nc2nc(C)c(NC(=O)c3cccc(OC)c3)c(Nc3ccc(OCC)cc3)n2)cc1	11µM*	3%[46.1 µM]	i	-16%
O=C1C(=O)C(c2cc(O)c(O)c(O)c2)Oc2cc(O)cc(O)c21 (stereo not given)	.	.	12%	-2%
CC(=O)NCC(=O)NCC1Cc2cc(C)cc(-c3ccccn3)c2O1 (stereo not given)	.	.	5%	4%
COc1ccc(-n2c(C)cc(/C=N/Nc3nnc(C)n3N)c2C)cc1	?	-17%	11µM*	?
